Screening data: PubChem, Johns Hopkins Ion Channel Center
TMEM16A inh = mouse TMEM16A channel inhibition, primary screen; HEK293 TMEM16A/YFP iodide influx fluorescence, ionomycin; normalized B-score (activity score, 25-100; higher = stronger inhibition) at 10 µM; hit rate 1.2% among 310,000;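 active means ratio plate-corrected score three or more library SD toward inhibition, starting fluorescence score within five deviations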;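 further: score derived from kinetic fluorescence span divided by baseline fluorescence per well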
KCNK9 inh = blocks the human KCNK9 two-pore domain potassium channel. Q9NPC2. HEK293 KCNK9, FluxOR thallium flux fluorescence; active compounds read low. B-score at 10 µM. hit rate 1.2% among 310,000. AID 488922;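 active means ratio B-score over 3 SD below the library mean, with starting fluorescence within 5 SD of its mean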;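 further: negative B-score means less thallium flux so channel inhibition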
Kir21 block = blocks the mouse Kir2.1 inward-rectifier potassium channel; P35561; HEK293-Kir2.1, FluxOR thallium flux fluorescence; active compounds read low; B-score at 10 µM; hit rate 0.85% among 310,000;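 active means fluorescence ratio B-score at or below minus 3 SD of library scores, with starting-brightness B-score within 2 SD, cut at about -4.2 in these data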;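 further: channel flux triggered by added potassium and thallium sulfate stimulus; B-score of peak minus minimum fluorescence over baseline after thallium stimulus; more negative B-score means stronger Kir2.1 block with less thallium influx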
Target sequence (P35561 whole entry, looked up): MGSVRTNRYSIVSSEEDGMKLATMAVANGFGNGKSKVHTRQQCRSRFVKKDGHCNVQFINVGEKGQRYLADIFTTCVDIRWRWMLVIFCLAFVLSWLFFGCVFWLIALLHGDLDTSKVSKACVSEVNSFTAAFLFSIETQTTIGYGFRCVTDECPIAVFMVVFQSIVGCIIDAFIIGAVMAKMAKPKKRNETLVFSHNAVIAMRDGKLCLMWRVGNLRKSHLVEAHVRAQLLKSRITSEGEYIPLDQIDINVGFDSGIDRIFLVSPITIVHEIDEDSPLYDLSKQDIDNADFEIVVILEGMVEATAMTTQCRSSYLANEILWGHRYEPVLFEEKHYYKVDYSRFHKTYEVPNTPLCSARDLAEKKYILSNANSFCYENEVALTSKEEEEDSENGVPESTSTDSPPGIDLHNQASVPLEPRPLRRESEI
KCNK3 inh = human KCNK3 channel inhibition, primary screen; hit rate 0.84% among 340,000; O14649; B-score at 10 µM; AID 602410; CHO-KCNK3 thallium flux, FluxOR fluorescence; active compounds read low;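 active means B-score under library mean minus 4 SD, starting fluorescence ratio at most library mean plus 5 SD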;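 further: more negative B-score means stronger inhibition of thallium flux through KCNK3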
ANO1 activ = mouse TMEM16A channel activation, primary screen. hit rate 0.3% among 340,000. B-score at 10 µM. HEK293 TMEM16A/YFP-H148Q/I152L, iodide quench fluorescence; active compounds read low;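 active means fluorescence-ratio B-score plate-corrected deviation score at least 3 library SD below zero, with starting fluorescence score within 5 deviations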;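 further: channel opened by trigger with iodide after compound preincubation; score built on the fluorescence ratio of max minus min over baseline; more negative score means more quench and so TMEM16A activation or potentiation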
KCNK9 inh conf = human KCNK9 inhibitor confirmation. AID 492992. HEK293 KCNK9 cells, FluxOR thallium flux fluorescence. shares compounds with KCNK9 inh. hit rate 43% among 4,900. inhibition, % at 10 µM;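 active means thallium signal inhibited by more than 5 SD of the compound-free buffer control wells, on both duplicate plates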;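 further: 0% = assay buffer control wells without compound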
Kir2-1 spec = mouse Kir2.1 off-target activity of KCNK9 modulators; hit rate 4% among 4,900; shares compounds with KCNK9 inh; AID 492993; inhibition, % at 10 µM; Kir2.1 cells, FluxOR thallium flux fluorescence;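 active means thallium signal drop more than 5 SD beyond the mean of the no-compound control wells, seen in both duplicate plates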;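 further: signal is fluorescence rise after thallium addition divided by baseline fluorescence; plate controls were assay buffer only for no effect and full block by chlorpromazine control for full effect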
HEK293 Tl ctr = second check of KCNK9 modulator effects in non-induced HEK293 cells. shares compounds with KCNK9 inh. FluxOR thallium flux. inhibition, % at 10 µM. hit rate 40% among 4,900. AID 492997;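 active means thallium signal drop beyond 5 SD of the untreated control mean, on both duplicate plates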;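 further: plate controls were buffer only IC0 wells for no effect and SID17386958 at its maximal inhibitory level for full effect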
The depositor's hits bear a star; i = inactive; . = no result given. Most compounds without a hit are left out; they make up all but 3.5% or so of the library.

SMILES	TMEM16A inh	KCNK9 inh	Kir21 block	KCNK3 inh	ANO1 activ	KCNK9 inh conf	Kir2-1 spec	HEK293 Tl ctr
CCOC(=O)c1ccccc1NC(=S)N1CC(C)CC(C)C1 (configuration not stated)	i	i	-1	i	i	i	i	i
Cc1cc(C)c(S(=O)(=O)NCc2cccnc2)c(C)c1	i	i	0.45	i	.	.	.	.
Cc1cccc(NC(=O)CCSc2nnc(Cc3ccccc3)o2)c1	i	i	0.57	i	i	i	i	i
CCC1=NN2C(=N)/C(=C\c3cccn3-c3cccc(Cl)c3)C(=O)N=C2S1	i	i	-0.87	i	i	i	i	i
CCOc1ccc(NC(=O)CN(C)C(=O)c2c(C)nn(-c3ccccc3)c2Cl)cc1OCC	i	i	0.04	i	i	.	.	.
CCN(CC)CCOc1ccc(/C(=C(\Cl)c2ccccc2)c2ccccc2)cc1	i	i	-0.84	i	i	i	i	i
Cc1oc(=O)c(NC(=O)c2cccc(Cl)c2)cc1C(=O)c1ccccc1	i	i	-0.75	i	i	i	i	i
O=C(COC(=O)c1ccccc1NC(=O)c1ccccc1)c1cccc([N+](=O)[O-])c1	i	-14*	-0.06	i	i	69%*	i	32%*
CCOc1cc(C2CC(=O)c3c(ccc4ccccc34)N2)ccc1O (configuration not stated)	i	i	-1.1	i	i	.	.	.
O=C(N/N=C/c1c[nH]c2ccc(Br)cc12)c1ccn(Cc2ccc(Cl)cc2)n1	i	-15*	2.8	i	i	49%*	i	i
CCC(C)(C)n1nnnc1C(c1cccc(C#N)c1)N1CCN(c2cccc(C)c2C)CC1 (configuration not stated)	i	-17*	0.02	-9.5*	i	74%*	i	38%*
Cc1ccccc1-c1cc(C(=O)NCc2cccc(Br)c2)nn1CC1CC(c2cccc([N+](=O)[O-])c2)=NO1 (configuration not stated)	.	.	.	i	i	.	.	.
COc1ccc(Br)cc1[C@H]1[C@@H]2C=CCC[C@@]2(C)C(=O)N1Cc1ccccc1	i	-15*	0.04	i	i	66%*	i	49%*
CCOC(=O)c1c(C)[nH]c(C(=O)COC(=O)c2ccc(N3CCCC3=O)cc2)c1C	i	i	1.4	i	i	.	.	.
Cc1noc(C)c1C(=O)Nc1cccc(S(=O)(=O)N2CCOCC2)c1	.	.	.	i	i	.	.	.
O=[N+]([O-])c1ccccc1S(=O)(=O)N1CCN(Cc2ccc3c(c2)OCO3)CC1	i	i	1.2	i	i	.	.	.
COc1ccc(/C=C/C(=O)N2CCN(c3ccccn3)CC2)c(OC)c1OC	i	i	2.6	i	i	.	.	.
C/C(=N\N=c1/scc(C)n1Cc1ccco1)c1cccc([N+](=O)[O-])c1	i	-8.7*	-0.57	i	i	i	i	i
CC1CCN(c2ncnc3c2cnn3-c2ccccc2)CC1	i	i	0	i	i	.	.	.
Cc1cc(C)nc(SCc2ccc(Cl)cc2)n1	i	i	-1.3	i	i	.	.	.
CCN(C(=O)COC(=O)CCC1CCCC1)c1c(N)n(Cc2ccccc2)c(=O)[nH]c1=O	.	.	.	i	i	.	.	.
O=C(CN1CCN(c2ccccn2)CC1)N1c2ccccc2CCc2ccccc21	i	i	-0.55	i	i	.	.	.
COc1ccc(C(=O)Oc2ccc3ccc(=O)oc3c2)cc1	i	-13*	1.1	i	i	64%*	i	27%*
Cc1ccc(C(=O)N(c2ccccc2)C2CC(C)N(C(=O)c3ccco3)c3ccccc32)cc1 (configuration not stated)	i	i	-2	i	.	i	i	i
COc1ccc(NC(=O)c2ccccc2NC(=O)c2ccco2)c(OC)c1	i	i	1.4	i	i	.	.	.
SMILES	TMEM16A inh	KCNK9 inh	Kir21 block	KCNK3 inh	ANO1 activ	KCNK9 inh conf	Kir2-1 spec	HEK293 Tl ctr
CC(C)Cn1c2c(c(O)c(C(=O)Nc3nccs3)c1=O)CCCC2	i	-8.3*	-0.44	i	i	44%*	i	27%*
CCCCCCn1c(N2CCN(c3ccccc3)CC2)nc2c1c(=O)n(C)c(=O)n2C	i	-8.5*	2.5	i	i	43%*	i	40%*
Cc1ccc(OCCNC(=O)CNC(=O)c2ccc(C)cc2)cc1	i	i	-0.39	i	i	.	.	.
O=C(CSc1nnc(SCc2ccc(Cl)cc2)s1)N/N=C/c1ccccc1C(=O)O	i	i	-0.54	i	i	.	.	.
Cc1c(Cl)c([N+](=O)[O-])nn1Cc1ccc(C(=O)NN)o1	i	i	0.29	i	i	.	.	.
CC(NC(=S)NCCc1ccccc1)C(c1cccs1)N1CCN(C)CC1 (configuration not stated)	i	i	-1	i	i	.	.	.
Cc1cc2c(=O)n(Cc3ccco3)c(SCC(=O)N3CCCc4ccccc43)nc2s1	i	i	1.7	i	i	i	i	i
CN(C)CCCC1(O)c2ccccc2C=Cc2ccccc21	i	i	-2	i	i	.	.	.
CSCCC(C(=O)OCC(=O)c1ccc(C)c(C)c1)N1C(=O)c2cc(Cl)c(Cl)cc2C1=O (configuration not stated)	i	i	1.7	i	i	i	i	i
CC1CCC(C(C)C)C(OC(=O)C[n+]2cc(-c3ccc(Cl)cc3)n3c2CCC3)C1 (configuration not stated)	i	-13*	-1.9	i	i	48%*	44%*	i
COc1cc(C)c(Cl)cc1S(=O)(=O)NCc1ccco1	i	i	-1.5	i	i	.	.	.
COc1cc(C2CC(=O)c3cnc(NC(=O)c4ccco4)nc3C2)cc(OC)c1OC (configuration not stated)	i	i	0.03	i	i	.	.	.
O=C(OC1CCN(c2ncc(C(F)(F)F)cc2Cl)CC1)c1cccc(C(F)(F)F)c1	i	i	0.01	i	i	.	.	.
CC(=O)N1CCN(S(=O)(=O)c2cccc(C(=O)NCc3ccc(F)cc3)c2)CC1	.	.	.	i	i	.	.	.
O=C(c1cc(C2CC2)nn1-c1ccccc1)N1CCN(c2ccccc2O)CC1	.	.	.	i	i	.	.	.
COc1ccc(/C=C/C(=O)c2ccccc2)cc1COc1ccccc1F	i	-12*	1	-12*	i	50%*	i	32%*
COc1cc(/C=C2\C(=N)N3N=CSC3=NC2=O)ccc1OS(=O)(=O)c1ccccc1[N+](=O)[O-]	i	i	-0.21	i	i	i	i	i
CCOc1cc(C(=O)Nc2cccc3ncccc23)cc(OCC)c1OCC	i	i	-0.88	i	i	.	.	.
